In the supplement of paper PMC7411054:
Counter-ions that a name gives are not always drawn.

test system: A549-TUBA1B-RELA; test: lowest phenotypically active concentration; higher = less potent; conditions: treatment time: 24 h
Outline: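 After 24 h at 0.3, 1, 3 or 9 µM, with four wells per treatment, fifteen gene-edited A549, HepG2 and WPMY1 reporter lines carrying BFP, GFP and RFP/FusionRed were imaged live. Each well's live-cell features were expressed relative to solvent control wells. Deviation required ≥3 of 4 wells past the 95th percentile of control Euclidean distances, and reproducibility a median replicate Pearson correlation over the 95th percentile of non-replicates. Phenotypic activity rested on both.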

Structure (SMILES) | lowest phenotypically active concentration
CC/C(=C(\CC)c1ccc(O)c(CN(CC)CC)c1)c1ccc(O)c(CN(CC)CC)c1 | ≤ 0.3 µM
CNCCC(Oc1ccc(C(F)(F)F)cc1)c1ccccc1 (configuration not stated) [fluoxetine] | 3 µM
Cn1cc(C2=C(c3ccc(Cl)cc3Cl)C(=O)NC2=O)c2ccccc21 | 1 µM
CC(C)COCC(CN(Cc1ccccc1)c1ccccc1)N1CCCC1 (configuration not stated) [bepridil] | 9 µM
O=C(NOCC1CC1)c1ccc(F)c(F)c1Nc1ccc(I)cc1Cl | 9 µM
COc1ccc(CCNCc2ccc(OCc3ccc(Cl)nc3)c(OC)c2)cc1OC [SBE 13 hydrochloride] | 3 µM
Cc1noc(C)c1Cn1cc(C#N)c2cc(Oc3ccc(NC(=O)[C@@H]4CCCN4)cc3)ccc21 | 9 µM
CCCS(=O)(=O)Nc1ccc(F)c(C(=O)c2c[nH]c3ncc(Cl)cc23)c1F | 9 µM
COc1ccc(CNC(=O)Nc2ncc([N+](=O)[O-])s2)cc1 | 9 µM
C[C@H]1Oc2cc(cnc2N)-c2c(nn(C)c2C#N)CN(C)C(=O)c2ccc(F)cc21 | 1 µM
CC(C)OC(=O)c1cc2c(OCC(O)CNC(C)(C)C)cccc2[nH]1 (configuration not stated) | 3 µM
COc1ccccc1OCCNCC(O)COc1cccc2[nH]c3ccccc3c12 (configuration not stated) [Carvedilol] | 9 µM
CCCCOc1cc(C(=O)NCCN(CC)CC)c2ccccc2n1 [cinchocaine] | 9 µM
O=S(=O)(c1cccc2cnccc12)N1CCCNCC1 [fasudil] | 3 µM
CSc1ccc2c(c1)N(CCC1CCCCN1C)c1ccccc1S2 (configuration not stated) [thioridazine] | 3 µM
CCCNCC(O)COc1ccccc1C(=O)CCc1ccccc1 (configuration not stated) [propafenone] | 9 µM
O=C(O)[C@@H]1[C@H]2C[C@H]3c4[nH]c5ccccc5c4CCN3C[C@@H]2CC[C@@H]1O [Yohimbinic acid monohydrate] | 9 µM
COc1cc(N2CCC(N)CC2)ccc1Nc1ncc(Cl)c(-c2c[nH]c3ccccc23)n1 | 1 µM
COc1cc2ncnc(Nc3ccc(Cl)cc3F)c2cc1OC | 3 µM
Cc1noc(C)c1-c1ccc2c(c1)nc(CCc1ccc(OCCCN(C)C)cc1)n2CCN1CCOCC1 | 3 µM
Cc1ccc(NC(=O)c2cccc(N(C)C)c2)cc1NC(=O)c1ccc(O)cc1 | 3 µM
Cc1cc(Nc2ccc(NC(=O)c3ccc(Nc4ccnc5ccccc45)cc3)cc2)nc(N)n1 | 1 µM
Cc1ccc(NC2=CC(=O)c3sc(C)nc3C2=O)cc1 [Ryuvidine] | 3 µM
C[C@]1(O)C[C@@H](c2nc(-c3ccc4ccc(-c5ccccc5)nc4c3)c3c(N)nccn32)C1 [linsitinib] | 3 µM
COc1cc2c(cc1OCCCN1CCCC1)N=C(N)C21CCC1 | 9 µM
NC(=O)c1cccc(-c2cc(Nc3ccc(OC(F)(F)F)cc3)ncn2)c1 | 9 µM
CN1[C@@H]2CC[C@H]1C[C@@H](OC(c1ccccc1)c1ccccc1)C2 [benztropine] | 9 µM
